Rows were chosen to be rich in hits. Some 6% of all compounds tested hit in one or more screens of this group.
D1 antag: Antagonist of Human D 1 Dopamine Receptor: qHTS; D(1A) dopamine receptor (Homo sapiens), P21728; HEK293 TREx D1 cells, calcium flux, dopamine EC80; hits give low values; activity change, negative = inhibition, % at 10 µM; 3.2% of 360,000 active; AID 504652, 2011; in the data active = activity change below about -30%
Target sequence (P21728 whole entry, looked up): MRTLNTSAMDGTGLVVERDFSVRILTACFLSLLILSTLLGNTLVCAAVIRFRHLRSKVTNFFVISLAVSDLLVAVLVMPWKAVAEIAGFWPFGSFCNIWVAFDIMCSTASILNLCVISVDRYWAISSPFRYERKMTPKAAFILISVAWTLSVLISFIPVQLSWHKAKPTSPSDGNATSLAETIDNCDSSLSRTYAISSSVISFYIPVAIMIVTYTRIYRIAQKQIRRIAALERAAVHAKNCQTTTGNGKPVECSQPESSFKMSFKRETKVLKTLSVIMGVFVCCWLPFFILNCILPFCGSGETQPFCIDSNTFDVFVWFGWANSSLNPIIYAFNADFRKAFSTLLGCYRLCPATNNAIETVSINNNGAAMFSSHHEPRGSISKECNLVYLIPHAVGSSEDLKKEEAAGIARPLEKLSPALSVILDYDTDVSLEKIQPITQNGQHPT
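After overnight tetracycline induction at 30 C, force-coupled D1 HEK293 cells took up a no-wash calcium dye at room temperature. Compounds were added and monitored 180 s, and the response to EC80 dopamine was then recorded.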
D1 ag: Allosteric Agonists of the Human D1 Dopamine Receptor: qHTS; HEK293 T-REx D1 cells, calcium flux, agonist mode; activation, % at 2 µM; 1% of 360,000 active; in the data active = activation above about 30%
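Inducible HEK293 T-REx D1 cells, force-coupled to calcium signalling, were plated at 4000 cells/well with tetracycline and held overnight at 30 C. After no-wash calcium dye loading, compound-evoked calcium rise over 180 s flagged agonists.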
D1 potentiator: Potentiators of Human D1 Dopamine Receptor: qHTS; D(1A) dopamine receptor (Homo sapiens), P21728; HEK293 TREx D1 cells, calcium flux, dopamine EC20 potentiation; potentiation, % at 10 µM; 0.036% of 360,000 active; in the data active = potentiation above about 30%
D3 antag: qHTS of D3 Dopamine Receptor Antagonist: qHTS; D(3) dopamine receptor (Homo sapiens), P35462; D3R cells, DiscoveRx beta-arrestin luminescence, antagonist mode; hits give low values; max response, negative = inhibition, %; 2.5% of 360,000 active; AID 652054, 2013; in the data active = max response below about -50%; inconclusive = no clear call, values can overlap the other calls
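Cells expressing the human receptor were seeded at 1500 cells/well, incubated overnight at 37 degrees C in 5% CO2, then exposed to library compounds with dopamine controls for 90 minutes at 37 degrees C before luminescent detection.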
DRD3 agonist: qHTS of D3 Dopamine Receptor Agonist: qHTS | D(3) dopamine receptor (Homo sapiens), P35462 | D3R DiscoveRx beta-arrestin cells, luminescence, 90 min | max activation, % | 0.58% of 410,000 active | AID 652048, 2013; in the data active = max activation above about 30%
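Agonist mode: compounds and dopamine controls were applied to plated cells for 90 min at 37 degrees C after an overnight attachment at 1500 cells/well. Luminescent read-out followed 30 - 60 minutes at room temperature with DiscoveRx detection reagent.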
Numbers stand for hits; - = inactive; ? = inconclusive; . = no result shown; ! = a repeat was not active.

SMILES	D1 antag	D1 ag	D1 potentiator	D3 antag	DRD3 agonist
Cc1cc2[nH]c3c(=O)n(Cc4ccccc4F)ncc3c2s1	-72!	-	-	.	.
CN(C)CCCN(C(=O)c1ccco1)c1nc(-c2ccc(Cl)cc2)cs1	-42.4	32.6	-	?	-
Cc1cccc(-n2[nH]c3c4c(ccc3c2=O)C(=O)c2ccccc2C4=O)c1	-	-	-	-64.1	-
CN(CCO)CC(O)CN(c1ccccc1)c1ccccc1 (configuration not stated)	-	-	-	-50.7	-
CN(C)c1ccc(/C=C2\C(=N)N3C(=NC2=O)Sc2cc(S(C)(=O)=O)ccc23)cc1	-	78.2	-	.	.
Cc1ccc2c(CNC3CCC(C)CC3)c(C(=O)O)n(Cc3cccc(F)c3)c2c1 (configuration not stated)	-	-	-	.	-
CC(C)(C)C(=O)Oc1ccc(S(=O)(=O)Nc2ccccc2C(=O)NCC(=O)O)cc1	.	.	.	.	-
Cc1cccc(N2CCN(C(=O)CCc3c(C)nc4ncnn4c3C)CC2)c1C	-	-	-	.	-
COc1ccc(CN2CCN(c3ccccc3OC)CC2)c(OC)c1	-46	-	-	-100	-
COC(=O)C(CC(C)C)NC(=O)C(Cc1ccccc1)NC(=O)C1CCCN1C(=O)OC(C)(C)C (configuration not stated)	-	-	-	-	-
O=C(Cn1c(=O)oc2cc(S(=O)(=O)N3CCCC3)ccc21)Nc1ccc(F)cc1F	-	-	-	.	-
CCc1ccc(N(C(=O)c2csnn2)C(C(=O)NC(C)(C)CC)c2ccccn2)cc1 (configuration not stated)	-66.3	-	-	-	-
Cc1cccc(N2CCN(C3(c4ccccc4)C(=O)c4ccccc4C3=O)CC2)c1C	-	-	-	.	-
C=CCC[C@@H](Cc1ccc(F)cc1)C(=O)OC[C@@H](NC(=O)[C@@H](CC=C)CC(=O)N[C@H](CO)Cc1ccccc1)C(C)(C)C	.	.	.	-63.2	-
CC1CCCC(C)N1CC(O)COc1c(F)cc(Br)cc1F (configuration not stated)	-52	-	-	-	-
CSc1ccc(CN2CCCC(CO)(Cc3ccccc3)C2)cc1 (configuration not stated)	-	-	-	-66.7	-
CCOC(=O)c1cn(CC(=O)Nc2ccccc2C(=O)OCC)nn1	-	-	-	-72	-
COc1ccccc1N=CC=C1OC(C)(C)C(C)(C)O1	-	-	-	-	-
CC(=O)Nc1cccc(C(=O)/C=C/c2ccc(/C=C/C(=O)c3cccc(NC(C)=O)c3)cc2)c1	-	-	-	.	.
O=C(Nc1ccc(Br)cc1)c1ccc(Br)c(S(=O)(=O)N2CCCCC2)c1	-43	-	-	.	-
O=C(NCc1ccco1)C1CCN(C(=O)N2CCOc3ccccc32)CC1	-	-	-	.	-
Cc1ccc(C)c(NC(=S)NC(NC(=O)N(C)C)C(Cl)(Cl)Cl)c1 (configuration not stated)	-	-	-	-	-
COc1cccc(NC(=O)Nc2ccc3snnc3c2)c1	-	37	-	.	-
Nc1nonc1-n1nnc(C(=O)N/N=C/c2ccco2)c1-c1ccccc1	-	-	-	-	-
COc1cccc(-c2csc(N3CCN(C(=S)Nc4ccccc4C)CC3)n2)c1	-32.8	-	-	-	-
SMILES	D1 antag	D1 ag	D1 potentiator	D3 antag	DRD3 agonist
CCCCOc1ccc(S(=O)(=O)NC(=O)C2(C)CCN2C(=O)Cc2ccccc2Cl)cc1 (configuration not stated)	.	.	.	-	-
O=C(OCc1ccc([N+](=O)[O-])cc1)C1CC(=O)N(CCc2ccccc2)C1 (configuration not stated)	-40	-	-	-	-
O=C(CCNC(=O)Cn1ccc2ccccc2c1=O)NCCN1CCc2ccccc2C1	-	-	-	-52	-
CCO[C@@H]1c2c(ccc3ccc(=O)oc23)OC(C)(C)[C@@H]1O	-	-	-	-	-
C#CC1(O)CC[C@H]2[C@@H]3CCC4=CCCC[C@@H]4[C@H]3CC[C@@]21C (some centres not stated)	.	.	.	.	-
c1ccc(CNc2ncnc3c2cnn3Cc2ccccc2)cc1	-	52	-	-	-
CCCCCCN1CC(O)=C(c2ccccc2)C1=N	-	-	-	-	-
COc1ccc(CCC(=O)N2c3ccccc3N=C(c3ccc(C(F)(F)F)cc3)C2C(=O)NC(C)C)cc1 (configuration not stated)	.	.	.	-	86
CN(C)c1nc(Nc2ccc(F)cc2)nc(Oc2ccc(F)cc2)n1	-	-	-	-	-
O=C1c2ccccc2S(=O)(=O)c2cc(N3CCN(C(=O)c4ccccc4)CC3)ccc21	.	.	.	-	64
COc1ccc(OCC(O)CNC(=O)Nc2ccc(F)cc2)cc1 (configuration not stated)	-38	-	-	-	-
CCOc1ccccc1CNC(=O)CCc1c(C)nn(-c2ccc(N3CCCCC3)nn2)c1C	-	-	-	.	-
CCCCOc1cccc(C(=O)Nc2ccc(N3CCN(CC)CC3)cc2)c1	-51	-	-	-	-
COc1ccc(Cl)cc1NC(=O)Nc1cccc([N+](=O)[O-])c1C	-64	-	-	-76	-
CN(c1ccccc1)S(=O)(=O)c1ccc(C(=O)Nc2nnc(-c3ccco3)o2)cc1	-32	-	-	-	-
CCN1CCN(C(=O)c2ccc3c(=O)n(Cc4ccccc4OC)c(=S)[nH]c3c2)CC1	-	-	-	-50.1	-
O=C(Nc1ccc(Cl)cc1)c1cnn2c1NC(c1ccccc1)=CC2c1ccccc1 (configuration not stated)	-	-	-	.	-
CCC(CO)Oc1cc(NCc2ccccc2)c2ncn(C(C)C)c2c1 (configuration not stated)	.	.	.	-	37
CCc1ccccc1Nc1cc(C(=O)NC2CCC(C)CC2)c2ccccc2n1 (configuration not stated)	-	-	-	.	-
COc1cc(CNCCSc2nnnn2C)ccc1OCc1ccc(C)cc1	-	-	-	.	-
COc1cc(Cl)c(C)cc1NC(=O)CCc1c(C)nc2c3cccnc3nn2c1C	-	-	-	.	-
O=c1[nH]c(CN2CCN(Cc3ccccc3)CC2)nc2scc(-c3ccccc3)c12	-	-	-	-82	-
Oc1ccc(C[C@H]2CNCCN2CCc2cc(C(F)(F)F)cc(C(F)(F)F)c2)cc1	-	-	-	-	-
CC(C)Cc1ccc(C(C)C(=O)Nc2ccccc2O)cc1 (configuration not stated)	-	65	-	-	-
Cc1[nH]c2ccccc2c1C(=O)C(=O)N1CCN(c2ccccc2Cl)CC1	-	-	-	-	-
CCSc1ncc(Cl)c(C(=O)Nc2ccccc2OC)n1	-	-	-	-	-

High-throughput results: PubChem BioAssay, National Center for Advancing Translational Sciences (NCATS)
